# Active and inactive are the calls of the source. How the source made its calls: active means hit-call score of the fitted dose curve at least 0.9, where 1 is the maximum; inactive means score below 0.9.
# Experiments:
# [1] = ATG_CRE_CIS: Attagene CIS-FACTORIAL HepG2 Assay for human cAMP Responsive Element (CRE) binding protein 3 (AID 2282926); details: HepG2 CRE cis-reporter, Attagene multiplexed mRNA; actives raise or lower the signal
# In short: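 Multiplexed transcription-unit reporters transfected into HepG2; 24 h dosing; RT-PCR/capillary electrophoresis fluorescence read-out; bidirectional fit vs DMSO.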
# [2] = biological target: CCAAT/enhancer-binding protein beta (Homo sapiens) (UniProt P17676); test: ATG_C_EBP_CIS: Attagene CIS-FACTORIAL HepG2 Assay for human CCAAT/Enhancer Binding Protein (C/EBP) beta (AID 2282927); details: HepG2 Attagene cis-factorial transcription factor reporter; actives raise or lower the signal
# Chain of CCAAT/enhancer-binding protein beta (Homo sapiens) (P17676 whole entry, looked up, the tested form may be a part): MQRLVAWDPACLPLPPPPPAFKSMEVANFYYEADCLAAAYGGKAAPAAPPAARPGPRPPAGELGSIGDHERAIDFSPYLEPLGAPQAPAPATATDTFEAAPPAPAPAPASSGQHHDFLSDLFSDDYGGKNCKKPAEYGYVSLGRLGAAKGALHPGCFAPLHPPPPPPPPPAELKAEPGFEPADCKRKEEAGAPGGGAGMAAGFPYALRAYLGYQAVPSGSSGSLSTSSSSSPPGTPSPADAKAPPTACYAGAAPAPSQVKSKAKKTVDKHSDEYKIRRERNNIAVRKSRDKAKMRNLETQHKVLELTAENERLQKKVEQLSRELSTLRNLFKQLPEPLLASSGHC
# In short: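 Endogenous C/EBPb-driven reporter transcripts measured in transfected human HepG2 cells at 24 h via RT-PCR and capillary electrophoresis of labelled fragments. Activity fitted in both directions relative to DMSO baseline.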
# [3] = ATG_CMV_CIS: Attagene CIS-FACTORIAL HepG2 Assay for human CMV (Internal Marker) (AID 2282928); details: HepG2 CMV promoter reporter, transcription factor profiling; actives raise or lower the signal;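 further: endpoint acts as a background internal control marker rather than a target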
# In short: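 HepG2 cells transiently transfected with multiple cis-regulated reporter units; 24 h compound exposure. Reporter mRNA quantified by RT-PCR, 6-FAM primer-extension labeling, HpaI digestion and capillary electrophoresis; bidirectional fitting against DMSO baseline.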
# [4] = ATG_DR4_LXR_CIS: Attagene CIS-FACTORIAL HepG2 Assay for human Liver X Receptor (LXR), DR4 submotif (AID 2282929); details: HepG2 Attagene DR4 cis-reporter, mRNA transcription; actives raise or lower the signal
# In short: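 DR4 cis-reporter in HepG2, 24 h exposure. Detection: RT-PCR, 6-FAM labelling, CE fragment analysis. Endpoint fitted bidirectionally, DMSO = baseline.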
# [5] = biological target: Aryl hydrocarbon receptor (Homo sapiens) (UniProt P35869); test: ATG_Ahr_CIS: Attagene CIS-FACTORIAL HepG2 Assay for human Aryl Hydrocarbon Receptor (Ahr) (AID 2282930); details: HepG2 AhR cis-factorial reporter transcription; actives raise or lower the signal
# Chain of Aryl hydrocarbon receptor (Homo sapiens) (P35869 whole entry, looked up): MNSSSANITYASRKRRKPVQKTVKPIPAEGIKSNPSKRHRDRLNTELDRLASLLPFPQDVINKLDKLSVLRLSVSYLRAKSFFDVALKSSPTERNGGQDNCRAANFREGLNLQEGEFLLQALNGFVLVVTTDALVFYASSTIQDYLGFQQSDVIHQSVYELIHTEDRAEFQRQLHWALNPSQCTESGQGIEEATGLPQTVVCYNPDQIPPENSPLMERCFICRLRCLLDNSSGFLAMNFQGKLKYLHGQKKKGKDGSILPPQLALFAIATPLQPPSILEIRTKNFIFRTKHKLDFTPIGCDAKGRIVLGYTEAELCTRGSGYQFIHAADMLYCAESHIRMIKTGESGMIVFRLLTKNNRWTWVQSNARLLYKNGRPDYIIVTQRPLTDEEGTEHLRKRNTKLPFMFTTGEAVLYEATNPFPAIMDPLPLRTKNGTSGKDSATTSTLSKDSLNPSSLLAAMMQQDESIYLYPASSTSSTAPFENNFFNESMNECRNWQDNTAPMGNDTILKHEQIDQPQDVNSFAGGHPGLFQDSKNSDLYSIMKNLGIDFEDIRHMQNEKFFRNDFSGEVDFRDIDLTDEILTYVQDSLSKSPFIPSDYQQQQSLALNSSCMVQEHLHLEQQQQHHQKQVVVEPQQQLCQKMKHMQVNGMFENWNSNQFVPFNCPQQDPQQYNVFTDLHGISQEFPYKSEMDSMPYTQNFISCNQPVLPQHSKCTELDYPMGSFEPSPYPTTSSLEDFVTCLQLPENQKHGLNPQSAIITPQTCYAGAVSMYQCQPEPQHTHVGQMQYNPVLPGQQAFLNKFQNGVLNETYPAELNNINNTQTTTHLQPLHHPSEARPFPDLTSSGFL
# In short: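 Reporter mRNA levels, quantified by RT-PCR and fluorescent capillary electrophoresis, reflect endogenous AhR transcriptional activity in HepG2 cells carrying transfected cis-promoter reporter constructs. Readout at 24 h post-dose; gain or loss fitted against DMSO baseline.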
# [6] = ATG_AP_1_CIS: Attagene CIS-FACTORIAL HepG2 Assay for human Activator Protein 1 (AP-1) (AID 2282931); details: HepG2 Attagene cis-factorial AP-1 reporter mRNA; actives raise or lower the signal
# In short: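 Cis-regulated reporter units transiently expressed in HepG2 report endogenous transcription-factor activity. Signal: reporter mRNA at 24 h, via RT-PCR and fluorescent capillary electrophoresis. Endpoint derived by bidirectional fitting, DMSO as negative control.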
# [7] = ATG_AP_2_CIS: Attagene CIS-FACTORIAL HepG2 Assay for human Activator Protein 2 (AP-2) (AID 2282932); details: HepG2 AP-2 cis-reporter, Attagene transcription factor profiling; actives raise or lower the signal
# In short: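 Step one: transient transfection of HepG2 with reporter transcription units. Step two: 24 h chemical exposure. Step three: RNA extraction, RT-PCR, labelled fragment analysis by capillary electrophoresis; DMSO serves as baseline.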
# [8] = ATG_BRE_CIS: Attagene CIS-FACTORIAL HepG2 Assay for human Bone Morphogenetic Protein (BMP) Response Element (BRE) (AID 2282933); details: HepG2 BMP response element reporter, Attagene transcription factor profiling; actives raise or lower the signal
# In short: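 Gain- or loss-of-signal was derived by bidirectional fitting against DMSO controls. The signal came from reporter mRNA, measured by RT-PCR and capillary electrophoresis, in HepG2 cells transiently carrying multiple reporter units and dosed for 24 h.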
# [9] = biological target: Transcription factor E2F1 (Homo sapiens) (UniProt Q01094); test: ATG_E2F_CIS: Attagene CIS-FACTORIAL HepG2 Assay for human E2F Transcription Factor 1 (AID 2282935); details: HepG2 Attagene cis-reporter, E2F reporter RNA transcripts; actives raise or lower the signal
# Chain of Transcription factor E2F1 (Homo sapiens) (Q01094 whole entry, looked up): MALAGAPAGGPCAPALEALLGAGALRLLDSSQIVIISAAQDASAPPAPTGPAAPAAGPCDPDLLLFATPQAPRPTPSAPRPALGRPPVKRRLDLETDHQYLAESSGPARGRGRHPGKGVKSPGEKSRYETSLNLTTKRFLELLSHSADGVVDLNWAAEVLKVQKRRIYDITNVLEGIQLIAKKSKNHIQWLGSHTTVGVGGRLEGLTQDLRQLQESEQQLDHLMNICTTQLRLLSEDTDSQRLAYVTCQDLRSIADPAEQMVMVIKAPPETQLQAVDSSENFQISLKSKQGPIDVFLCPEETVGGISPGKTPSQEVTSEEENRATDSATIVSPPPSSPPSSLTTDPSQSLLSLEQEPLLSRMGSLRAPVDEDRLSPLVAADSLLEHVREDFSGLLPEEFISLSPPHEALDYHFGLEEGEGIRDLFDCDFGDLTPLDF
# In short: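 Total RNA from 24 h-treated, reporter-transfected HepG2 cells undergoes DNase I treatment, oligo(dT) reverse transcription, PCR and 6-FAM primer extension before capillary electrophoresis.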
# [10] = ATG_E_Box_CIS: Attagene CIS-FACTORIAL HepG2 Assay for human Enhancer Box (E-box) (AID 2282936); details: HepG2 E-box cis-reporter transcription, actives raise or lower the signal
# In short: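 DMSO served as negative control and baseline for bidirectional fitting. Human hepatoma HepG2 cells, transiently transfected with cis-reporter constructs, were dosed 24 h; reporter mRNA read by RT-PCR and capillary electrophoresis.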
# [11] = ATG_M_61_CIS: Attagene CIS-FACTORIAL HepG2 Assay for M61 Transcription Factor (Internal Marker) (AID 2282937); details: HepG2 Attagene CIS-FACTORIAL M61 internal marker reporter; actives raise or lower the signal
# In short: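 Background-control endpoint: HepG2 cells with cis-regulated reporter constructs, 24 h exposure, reporter mRNA detected via fluorescent primer extension and capillary electrophoresis; values from bidirectional fitting with DMSO baseline.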
# [12] = ATG_EGR_CIS: Attagene CIS-FACTORIAL HepG2 Assay for human Early Growth Response 1 (EGR1) (AID 2282938); details: HepG2 Attagene CIS-FACTORIAL EGR reporter mRNA; actives raise or lower the signal
# In short: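 Endpoint derived by bidirectional fitting versus DMSO vehicle. Method: cis-promoter reporter units transfected into HepG2, 24 h dosing, RNA isolation, RT-PCR with 6-FAM primer extension and HpaI digestion, then capillary electrophoresis fluorescence detection.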
# [13] = ATG_M_19_CIS: Attagene CIS-FACTORIAL HepG2 Assay for M19 Transcription Factor (Internal Marker) (AID 2282939); details: HepG2 Attagene CIS-FACTORIAL M19 internal marker reporter; actives raise or lower the signal
# In short: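 Following a 24 h exposure, RNA from transfected HepG2 cells was reverse-transcribed, PCR-amplified with reporter-specific primers, end-labelled with 6-FAM and HpaI-digested before capillary separation. Values represent gain or loss versus DMSO.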
# [14] = ATG_Ets_CIS: Attagene CIS-FACTORIAL HepG2 Assay for human Erythroblast Transformation Specific (ETS) (AID 2282941); details: HepG2 ETS cis-reporter transcription, actives raise or lower the signal
# In short: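 HepG2 cells transiently transfected with cis-promoter reporter transcription units were dosed for 24 h; reporter mRNA was measured by RT-PCR, 6-FAM primer extension, HpaI digestion and capillary electrophoresis, with bidirectional fitting against DMSO baseline.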
# [15] = biological target: Hepatocyte nuclear factor 3-beta (Homo sapiens) (UniProt Q9Y261); test: ATG_FoxA2_CIS: Attagene CIS-FACTORIAL HepG2 Assay for human Forkhead box A2 (FOXA2) (AID 2282942); details: HepG2 cis-reporter transcription factor activity, 24 h; actives raise or lower the signal
# Chain of Hepatocyte nuclear factor 3-beta (Homo sapiens) (Q9Y261 whole entry, looked up): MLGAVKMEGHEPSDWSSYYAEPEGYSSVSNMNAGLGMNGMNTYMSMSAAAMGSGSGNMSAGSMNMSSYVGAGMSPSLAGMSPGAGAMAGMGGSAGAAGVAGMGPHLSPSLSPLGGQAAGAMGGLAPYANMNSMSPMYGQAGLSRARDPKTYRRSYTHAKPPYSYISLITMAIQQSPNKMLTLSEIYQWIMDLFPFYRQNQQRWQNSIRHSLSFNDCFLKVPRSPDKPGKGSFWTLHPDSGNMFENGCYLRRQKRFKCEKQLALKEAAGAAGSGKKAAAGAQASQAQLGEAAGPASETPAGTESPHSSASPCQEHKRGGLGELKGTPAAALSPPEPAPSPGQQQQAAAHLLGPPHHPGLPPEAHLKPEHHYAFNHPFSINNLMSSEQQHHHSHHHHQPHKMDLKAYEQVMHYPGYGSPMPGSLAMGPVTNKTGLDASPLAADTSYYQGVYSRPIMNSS
# In short: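 Measured: reporter mRNA induction or loss in HepG2 transiently carrying multiple cis-regulated reporter units, 24 h after dosing. Quantified by RT-PCR plus capillary electrophoresis, normalised to DMSO.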
# [16] = ATG_FoxO_CIS: Attagene CIS-FACTORIAL HepG2 Assay for human Forkhead box O (FoxO) (AID 2282943); details: HepG2 Attagene cis-reporter, FoxO element, mRNA; actives raise or lower the signal
# In short: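 Endogenous transcription factor activity read from multiplexed cis-promoter reporter transcripts in transiently transfected HepG2, 24 h after dosing. Reporter RNA measured via RT-PCR plus capillary electrophoresis of FAM-labeled products; gain or loss relative to DMSO.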
# [17] = ATG_GATA_CIS: Attagene CIS-FACTORIAL HepG2 Assay for human GATA Binding Protein (AID 2282944); details: HepG2 GATA cis-element reporter, Attagene multiplex mRNA; actives raise or lower the signal
# In short: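 DMSO serves as negative control and baseline for bidirectional fitting of reporter mRNA changes. HepG2 cells bearing transiently transfected cis-promoter reporters were exposed 24 h; transcripts detected via RT-PCR and capillary electrophoresis.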
# [18] = ATG_GLI_CIS: Attagene CIS-FACTORIAL HepG2 Assay for human Zinc Finger Protein GLI1 (AID 2282945); details: HepG2, Attagene cis-factorial reporter mRNA, GLI element; actives raise or lower the signal
# In short: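 Bidirectional curve fits relative to DMSO, using reporter mRNA levels from RT-PCR plus capillary electrophoresis. Cells were HepG2 transiently carrying cis-regulated reporter constructs, harvested 24 h after dosing.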
# [19] = ATG_ERE_CIS: Attagene CIS-FACTORIAL HepG2 Assay for Estrogen Response Element (ERE) (AID 2282940); details: HepG2 ERE cis-reporter, Attagene RNA transcript; actives raise or lower the signal
# In short: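 HepG2, transient cis-reporter units, 24 h exposure. RNA isolated, oligo(dT) RT, reporter-specific PCR, FAM extension, HpaI cut, CE detection. Gain/loss-of-signal vs DMSO.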
structure (smiles),measurement,setting,value
S=C(S)NCCNC(=S)S,outcome,[1],inactive
same,outcome,[2],inactive
same,outcome,[3],inactive
same,outcome,[4],inactive
same,outcome,[5],inactive
same,outcome,[6],inactive
same,outcome,[7],inactive
same,outcome,[8],inactive
same,outcome,[9],inactive
same,outcome,[10],inactive
same,outcome,[11],inactive
same,outcome,[12],inactive
same,outcome,[13],inactive
same,outcome,[14],inactive
same,outcome,[15],inactive
same,outcome,[16],inactive
same,outcome,[17],inactive
same,outcome,[18],inactive
NC(=O)c1ccccc1Cl,AC50,[1],61.2 µM (active)
same,outcome,[2],inactive
same,outcome,[3],inactive
same,outcome,[4],inactive
same,outcome,[5],inactive
same,AC50,[6],27 µM (active)
same,AC50,[7],76.4 µM (active)
same,outcome,[8],inactive
same,outcome,[9],inactive
same,AC50,[10],61.1 µM (active)
same,outcome,[11],inactive
same,AC50,[12],67.2 µM (active)
same,outcome,[13],inactive
same,outcome,[19],inactive
same,outcome,[15],inactive
same,outcome,[17],inactive
same,AC50,[18],139 µM (active)
CC(C)=CCC[C@H](C)CC=O,outcome,[1],inactive
same,outcome,[2],inactive
same,outcome,[3],inactive
same,outcome,[4],inactive
same,outcome,[5],inactive
same,outcome,[6],inactive
same,outcome,[7],inactive
same,outcome,[8],inactive
same,outcome,[9],inactive
same,outcome,[10],inactive
same,outcome,[11],inactive
same,outcome,[12],inactive
same,outcome,[13],inactive
same,outcome,[14],inactive
same,outcome,[15],inactive
same,outcome,[16],inactive
same,outcome,[17],inactive
same,outcome,[18],inactive
CCCCCC(=O)OCCc1ccccc1,outcome,[1],inactive
same,outcome,[2],inactive
same,outcome,[3],inactive
same,outcome,[4],inactive
same,outcome,[5],inactive
same,outcome,[6],inactive
same,outcome,[7],inactive
same,outcome,[8],inactive
same,outcome,[9],inactive
same,outcome,[10],inactive
same,outcome,[11],inactive
same,outcome,[12],inactive
same,outcome,[13],inactive
same,outcome,[19],inactive
same,outcome,[15],inactive
same,outcome,[16],inactive
same,outcome,[18],inactive
C#C[C@]1(O)CC[C@H]2[C@@H]3CCC4=Cc5oncc5C[C@]4(C)[C@H]3CC[C@@]21C,AC50,[1],41.2 µM (active)
same,outcome,[2],inactive
same,outcome,[3],inactive
same,AC50,[4],14.5 µM (active)
same,outcome,[5],inactive
same,AC50,[6],26.2 µM (active)
same,outcome,[7],inactive
same,outcome,[8],inactive
same,AC50,[9],33.4 µM (active)
same,AC50,[10],53.8 µM (active)
same,outcome,[11],inactive
same,AC50,[12],21.9 µM (active)
same,outcome,[13],inactive
same,AC50,[19],0.83 µM (active)
same,outcome,[15],inactive
same,AC50,[17],54.6 µM (active)
same,AC50,[18],60.9 µM (active)
OC[C@H]1O[C@H](O[C@]2(CCl)O[C@H](CCl)[C@@H](O)[C@@H]2O)[C@H](O)[C@@H](O)[C@H]1Cl,outcome,[1],inactive
same,outcome,[2],inactive
same,outcome,[3],inactive
same,outcome,[4],inactive
same,outcome,[5],inactive
same,outcome,[6],inactive
same,outcome,[7],inactive
same,outcome,[8],inactive
same,outcome,[9],inactive
same,outcome,[10],inactive
same,outcome,[11],inactive
same,outcome,[12],inactive
same,outcome,[13],inactive
same,outcome,[14],inactive
same,outcome,[15],inactive
same,outcome,[16],inactive
same,outcome,[17],inactive
same,outcome,[18],inactive
CCCCCCC#CC(=O)OC,outcome,[1],inactive
same,outcome,[2],inactive
same,outcome,[3],inactive
same,outcome,[4],inactive
same,outcome,[5],inactive
same,outcome,[6],inactive
same,outcome,[7],inactive
same,outcome,[8],inactive
same,outcome,[9],inactive
same,outcome,[10],inactive
same,outcome,[11],inactive
same,outcome,[12],inactive
same,outcome,[13],inactive
same,outcome,[14],inactive
same,outcome,[15],inactive
same,outcome,[16],inactive
same,outcome,[17],inactive
same,outcome,[18],inactive
CC(=O)Nc1ccccc1O,outcome,[1],inactive
same,outcome,[2],inactive
same,outcome,[3],inactive
same,outcome,[4],inactive
same,AC50,[5],20.7 µM (active)
same,outcome,[6],inactive
same,outcome,[7],inactive
same,outcome,[8],inactive
same,outcome,[9],inactive
same,outcome,[10],inactive
same,outcome,[11],inactive
same,outcome,[12],inactive
same,outcome,[13],inactive
same,outcome,[14],inactive
same,outcome,[15],inactive
same,outcome,[16],inactive
same,outcome,[17],inactive
same,outcome,[18],inactive

# Source: PubChem BioAssay (EPA / NIEHS)
